# JMJD2A Tudor inh – inhibitors of human JMJD2A Tudor domain; AID 504339; O75164; actives 4.4% (n = 390,000); AlphaScreen JMJD2A-Tudor / H3K4me3 peptide binding; Potency, µM (series often up to 114 µM), for the others: at the top dose activity change, negative = inhibition, usual class: inhibitors; note: % is set by controls: 0 for no effect and ±100 for the full control effect; nearly all actives have a fitted effect of over 50% in size
# HP1b binding inh – inhibitors of HP1-beta chromodomain binding to methylated histone tails. AlphaScreen HP1-beta / biotin-H3K9me3 peptide binding. P83916. actives 0.56% (n = 390,000). Potency, µM (series often up to 114 µM), inactives show top-dose activity change, negative = inhibition, actives largely listed as inhibitors; note: nearly all actives have a fitted effect of over 70% in size
#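 AlphaScreen: HP1-beta (50 nM) preformed 30 min with biotin-H3(1-18)K9me3 peptide (50 nM) in PBS pH 7.4, 0.01% Tween-20. Compound added for 30 min at RT, then streptavidin donor/nickel chelate acceptor beads (10 ug/mL) for 30 min.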
# BAZ2B inh – inhibitors of human BAZ2B bromodomain. actives 4.4% (n = 360,000). Q9UIF8. AlphaScreen BAZ2B-H3K14Ac peptide displacement. Potency, µM (top dose mostly 114 µM), for inactives: at the top dose activity change, negative = inhibition, most hits filed as inhibitors; note: % is set by controls: 0 for no effect and ±100 for the full control effect; nearly all actives have a fitted effect of over 60% in size
#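 AlphaScreen luminescence quantifies BAZ2B engagement of H3K14Ac peptide; the protein and biotinylated peptide are both at 50 nM final, buffer PBS pH 7.4 with 0.01% Tween-20, all steps at room temperature.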
# G9a block – inhibitors of human histone lysine methyltransferase G9a. Q96KQ7. G9a H3K9 monomethylation, AlphaScreen, 2 h. Potency, µM (highest dose often 102 µM), without a hit: top-dose activity, negative = inhibition, usual class: inhibitors. actives 8.8% (n = 350,000). AID 504332; note: % is set by controls: 0 for no effect and ±100 for the full control effect; nearly all actives have a fitted effect of over 75% in size
#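 Readings reflect AlphaScreen signal from monomethyl-H3K9 antibody detection. HMT at 20 nM; substrate b-H3K9 500 nM; cofactor SAM 20 uM; 2 h RT reaction; compounds tested as titrations in qHTS with 15 min preincubation.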
# L3MBTL1 inh – L3MBTL1 (human) inhibition | AlphaScreen L3MBTL1–H3K9me1 peptide binding | Q9Y468 | Potency, µM (titrated, usually from 57.1 µM), for inactives: at the highest dose activity, negative = inhibition, usual class: inhibitors | actives 0.66% (n = 230,000); note: % is set by controls: 0 for no effect and ±100 for the full control effect; nearly all actives have a fitted effect of over 60% in size
# Target sequence (Q9Y468 whole entry, looked up): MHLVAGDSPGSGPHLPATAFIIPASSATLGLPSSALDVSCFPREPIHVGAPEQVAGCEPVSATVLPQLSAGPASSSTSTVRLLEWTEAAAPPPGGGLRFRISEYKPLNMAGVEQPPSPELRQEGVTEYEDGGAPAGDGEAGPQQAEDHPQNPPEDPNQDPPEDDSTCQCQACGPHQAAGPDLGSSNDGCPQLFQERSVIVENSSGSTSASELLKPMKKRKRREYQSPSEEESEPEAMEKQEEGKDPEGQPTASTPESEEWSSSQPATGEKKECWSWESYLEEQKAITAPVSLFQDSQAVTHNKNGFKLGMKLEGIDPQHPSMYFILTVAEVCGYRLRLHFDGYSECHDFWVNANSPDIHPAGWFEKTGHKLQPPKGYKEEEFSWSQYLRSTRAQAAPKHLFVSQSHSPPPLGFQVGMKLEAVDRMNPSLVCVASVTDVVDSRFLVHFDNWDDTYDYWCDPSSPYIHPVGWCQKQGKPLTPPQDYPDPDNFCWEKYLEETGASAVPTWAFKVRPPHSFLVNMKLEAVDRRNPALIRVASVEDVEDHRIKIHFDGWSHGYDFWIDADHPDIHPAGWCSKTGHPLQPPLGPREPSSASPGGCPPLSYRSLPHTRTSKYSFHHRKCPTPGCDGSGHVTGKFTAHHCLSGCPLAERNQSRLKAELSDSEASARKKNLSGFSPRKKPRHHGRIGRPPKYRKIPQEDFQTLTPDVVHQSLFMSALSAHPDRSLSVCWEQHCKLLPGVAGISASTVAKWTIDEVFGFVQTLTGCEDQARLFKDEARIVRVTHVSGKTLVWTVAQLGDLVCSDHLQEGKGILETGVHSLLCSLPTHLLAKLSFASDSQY
#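 AlphaScreen assay: L3MBTL1 (50 nM final) was preincubated 30 min at room temperature with biotinylated H3(1-15)K9me1 peptide (75 nM final), then 30 min with library compounds; streptavidin donor and nickel chelate acceptor beads (10 ug/mL final) added, 30 min dark.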
# Sfp PPTase inh – inhibitors of Bacillus subtilis Sfp phosphopantetheinyl transferase. Biochemical Sfp PPTase activity, qHTS. Potency, µM, for the others: largest response in the series, negative = inhibition, hits mostly inhibitors. actives 3.5% (n = 310,000);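 note: the enzyme is Sfp with the accession as filed and its product quenches rhodamine fluorescence; 0% = enzyme reaction without inhibitor and -100% = no enzyme wells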
#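 Step 1, compound plus 15 nM Sfp-PPTase, 15 min, room temperature. Step 2, add rhodamine-CoA (5 uM) and BHQ-2-YbbR (12.5 uM). Step 3, read 525/598 nm fluorescence at 0 and 30 min.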
# * hit, by the source's call; ? = inconclusive; . = not tested or not shown; ! = not confirmed by another sample; [ ] = dose if it differs, or a comment. This is a sample that favours compounds with a hit; in the whole collection about 12% have one here. Calls come from the whole dose curve; as a rule, active = well fitted curve in the direction sought with a large enough effect; inconclusive = small, poorly fitted or top-dose-only effect, or another doubt; inactive = no such curve, though single readings can be large; an effect the other way counts as inactive or inconclusive. Potency is the fitted concentration of half-maximal effect.
SMILES,JMJD2A Tudor inh,HP1b binding inh,BAZ2B inh,G9a block,L3MBTL1 inh,Sfp PPTase inh
CN1C(=O)/C(=C/c2cc(N=Nc3ccccc3)ccc2O)SC1=S,5µM*,?,2.2µM*,8.9µM*,-7%,-6%
CCOC(=O)c1c(C)oc2ncnc(Nc3ccc(F)cc3Cl)c12,-17%,32%,14%[57.1 µM],-25%[59 µM],.,.
CCOC(=O)N/N=C\C=C\c1ccco1,-16%,29%,-23%,?,-16%,45µM*
Cc1ccc(-n2ncc(C(=O)NCC3CCN(C4CCCC4)C3)c2C2CCN(C(=O)OC(C)(C)C)CC2)cc1 (stereo not given),-30%,47%,?,71µM*,.,-8%
CCCCN(C)C(=O)c1ccc2c(c1)S(=O)(=O)c1ccccc1C2=O,-14%,38%,-14%,66%,.,6%
CN(C(=O)NCc1noc2ccccc12)c1cccc(Cl)c1,-14%,33%,-14%,-4%[59 µM],.,.
NCCOB(c1ccccc1)c1ccccc1,.,.,.,-17%[2.33 µM],.,56µM*!
COC(=O)c1ccc(/C=N/NS(=O)(=O)c2cc(C)ccc2C)cc1,-1%,48%,-21%,2.5µM*,10%,9%
C=CCN=C1NN=C(c2cc(C)n(CCOC)c2C)CS1,-5%,37%,?,-5%[59 µM],-1%,40µM*
CCOC(=O)c1ccc(S(=O)(=O)N2CCN(c3nc(-c4cccs4)nc4ccccc34)CC2)cc1,-9%,51%,.,.,.,.
COC(=O)c1ccccc1NC(=O)Cn1c(=O)n(Cc2ccccc2)c(=O)c2c(C)c(C)sc21,-2%,27%,-16%,11%[59 µM],0%,79µM*
COc1ccccc1CNC(=O)CSc1ccc(-c2sc(-c3ccccc3)nc2C)nn1,-15%,29%,-39%,-10%[59 µM],.,.
Cc1cc(C)c(NC(=O)Cn2c(=O)n(CCC(=O)NCc3ccccc3Cl)c(=O)c3sccc32)c(C)c1,3%,19%,0%,6%[59 µM],.,.
CC(C)n1cc(/C=N/Nc2ccc(C(=O)O)cc2)c2ccccc21,-31%,1%,-35%,45µM*,.,-9%
CCOC(=O)N1CCN(C(=O)COc2ccc(S(=O)(=O)NC(C)C)cc2)CC1,-4%,53%,2%,45µM*,-3%,25%
CC1=C(/C=C/C(C)=C\C=C\C(C)=C\C(=O)O)C(C)(C)CCC1,.,.,.,22µM*!,.,13%
Cn1cc(/C=C/C(=O)c2ccccc2)c2ccccc21,43%,90%,-31%,10%[59 µM],.,50µM*
c1ccc(C(c2c[nH]c3ccccc23)c2c[nH]c3ccccc23)nc1,79µM*,-28%,45µM*,?,.,15%
CN1C(=O)C(O)(CC(=O)/C=C/C=C/c2ccccc2)c2ccccc21 (stereo not given),-10%,12%,?,-48%[59 µM],-6%,?
COc1ccccc1NC(=O)C1=C(C)Nc2nc3ccccc3n2C1c1ccccc1Cl (stereo not given),-28%,9%,2%,3%[59 µM],.,.
CC(C)CN(C(=O)/C=C/c1nc2ccccc2s1)C1CCS(=O)(=O)C1 (stereo not given),-21%,0%,3%,56µM*,-15%,.
CNc1ccc(/C=C/C(=O)c2cccc3ccccc23)cc1[N+](=O)[O-],8.9µM*,16µM*,7.1µM*,10µM*,?,0%
O=C(O)CCc1ccc(-c2cccs2)n1NC(=O)c1ccc(Cl)cc1,-29%,15%,-38%,-3%[12.7 µM],-3%,25µM*
Cc1cc(OC(C)C(=O)N(Cc2ccco2)Cc2ccccc2F)cc(C)c1Cl (stereo not given),-2%,36%,29%,28%[59 µM],.,.
COc1ccccc1C1/C(=C(/O)c2cnn(-c3ccccc3)c2C)C(=O)C(=O)N1CCN(C)C (stereo not given),11%,66%,.,.,.,.
SMILES,JMJD2A Tudor inh,HP1b binding inh,BAZ2B inh,G9a block,L3MBTL1 inh,Sfp PPTase inh
COC(=O)[C@@H](N)CS,?,-25%,-31%,8.9µM*,23%,11µM*
O=C(O)COc1ccc(Br)cc1/C=C1/SC(=O)N(CC(=O)N2CCCC2)C1=O,?,38%,4%,-36%[2.33 µM],.,-12%
CC/C=C\C/C=C\C/C=C\CCCCCCCC(=O)O,-27%,11%,-5%,18µM*!,?,79µM*!
C=CCNC(=O)/C(C#N)=C/c1ccc(SC)cc1,-11%,20%,-4%,-16%,0%,-11%
N#Cc1ccc(CN2CC3(CCN(C(=O)c4cc(C(F)(F)F)cc(C(F)(F)F)c4)CC3)C2)cc1,.,.,.,-1%[12.7 µM],.,11%
Cc1cc(C(F)F)nn1CC(=O)NC1C(=O)N2C(C(=O)O)=C(CSc3nnnn3C)CSC12 (stereo not given),-2%,22%,56µM*,35µM*,.,56µM*
C#CCn1cc(/C=N/Nc2nc3ccccc3[nH]2)c2ccccc21,50µM*,?,40µM*,50µM*,-23%,11µM*
O=C(NCc1ccccc1Cl)c1ccc(-n2cnc3cccnc32)cc1,-8%,17%,-7%,-4%[59 µM],.,.
Cc1ccc(Nc2sc(C(=O)c3ccccc3)c(N)c2S(=O)(=O)c2ccccc2)cc1Cl,-20%,36%,-31%,-1%[59 µM],.,.
NC(=O)c1ccccc1NC(=O)c1ccc2ccccc2c1,-4%,21%,3%,-10%,9%,17%
COc1ccc2c(c1)O[C@H](c1cccc(C(F)(F)F)c1)[C@@H](O)C2=O,.,.,.,.,.,19%
CC(C)(C)N1CSC(=S)N(Cc2ccccc2)C1,-2%,19%,-12%,?,3%,-8%
COc1cc(C(C)=O)ccc1OCC(O)CN(CCO)Cc1ccccc1 (stereo not given),-15%,23%,.,5%,1%,19%
CN(C)c1ccc(NC(=O)CSc2nnc(-c3ccco3)c(-c3ccco3)n2)cc1,?,?,25µM*,25µM*,.,?
Cc1ccccc1NC(=O)C1CCN(C(=O)c2cnn(-c3ccccc3)c2-n2cccc2)CC1,-14%,8%,-2%,11%[59 µM],.,.
COc1ccccc1NS(=O)(=O)c1cc(NC(=O)c2cccnc2)ccc1N1CCCCC1,?,-6%[57 µM],.,.,-8%,.
C/C(=N\NC(=O)c1cccc(N/N=C(\C)c2cc(O)ccc2O)c1)c1cc(O)ccc1O,13µM*,?,11µM*,?,28µM*,8%

# Screening data deposited in PubChem BioAssay by National Center for Advancing Translational Sciences (NCATS).
